This is an account of results in PubChem BioAssay AID1508601 (ICCB-Longwood Screening Facility, Harvard Medical School, 2020).

SMILES strings stand for the structures. Where “and” joins values, the source holds several entries; their conditions need not be identical. Identical values can stand only once. About 85 (1%) of roughly 5,700 compounds were called active. Rule as the data show it: active = p53-positive nuclei above about 36% (passing the limit was not always enough); inactive = the rest. This excerpt belongs to a sample that is enriched for actives.

A short description of test [1]: p53 stabilisation in HPV-positive human cells, imaging, p53-positive nuclei imaging, 24 h, 48 h (AID 1508601). As to conditions: 24/48 h.
The target in test [2] is Cellular tumor antigen p53 (Homo sapiens) (UniProt P04637). Described as above. As to conditions: 24/48 h, stronger effect = higher value.
Sequence of Cellular tumor antigen p53 (Homo sapiens) (P04637 whole entry, looked up): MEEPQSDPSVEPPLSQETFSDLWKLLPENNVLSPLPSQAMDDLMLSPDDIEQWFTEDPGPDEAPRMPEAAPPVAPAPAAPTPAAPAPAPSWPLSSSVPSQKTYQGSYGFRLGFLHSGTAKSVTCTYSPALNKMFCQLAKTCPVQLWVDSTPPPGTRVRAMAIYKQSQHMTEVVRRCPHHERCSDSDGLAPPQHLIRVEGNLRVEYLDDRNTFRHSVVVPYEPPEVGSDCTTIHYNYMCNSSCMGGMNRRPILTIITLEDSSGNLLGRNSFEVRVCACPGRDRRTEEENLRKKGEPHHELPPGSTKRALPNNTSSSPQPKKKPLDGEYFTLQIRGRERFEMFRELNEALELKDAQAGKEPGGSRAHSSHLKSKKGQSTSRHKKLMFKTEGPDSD
The mark [3] stands for this setting: measured here: cell number at 24 h, Library stock concentration: 46 uM.
Setting [4] is: measured here: cell number at 24 h, Library stock concentration: 278 uM.
[5] abbreviates: measured here: cell number at 24 h, Library stock concentration: 1.67 mM.
[6] abbreviates: measured here: cell number at 24 h, Library stock concentration: 10 mM.
The mark [7] stands for this setting: measured here: cell number at 48 h, Library stock concentration: 46 uM.
Setting [8] is: measured here: cell number at 48 h, Library stock concentration: 278 uM.
[9] abbreviates: measured here: cell number at 48 h, Library stock concentration: 1.67 mM.
[10] abbreviates: measured here: cell number at 48 h, Library stock concentration: 10 mM.
The mark [11] stands for this setting: Library stock concentration: 46 uM.
Where [12] appears, read: Library stock concentration: 278 uM.
The mark [13] stands for this setting: Library stock concentration: 1.67 mM.
[14] abbreviates: Library stock concentration: 10 mM.
[15] abbreviates: measured here: p53 positive nuclei at 24 h, Library stock concentration: 46 uM.
Setting [16] is: measured here: p53 positive nuclei at 24 h, Library stock concentration: 278 uM.
[17] abbreviates: measured here: p53 positive nuclei at 24 h, Library stock concentration: 1.67 mM.
The mark [18] stands for this setting: measured here: p53 positive nuclei at 24 h, Library stock concentration: 10 mM.
Where [19] appears, read: measured here: cell number at 24 h, Library stock concentration: 3.33 mM.
Setting [20] is: measured here: cell number at 48 h, Library stock concentration: 3.33 mM.
The mark [21] stands for this setting: Library stock concentration: 3.33 mM.
Where [22] appears, read: measured here: p53 positive nuclei at 24 h, Library stock concentration: 3.33 mM.

For the molecule `COC(=O)C(NC(=O)c1cc(-c2ccccc2)nc2ccccc12)c1ccccc1` (centres undefined), the nuclei count, normalised in test [1] (setting [3]) stood at 105%; in test [1] (setting [4]) it was 105%; in test [1] (setting [5]) it was 93.3%; in test [1] (setting [6]) it was 96.9%; in test [1] (setting [7]), 111%; in test [1] (setting [8]), 107%. For the same molecule, the nuclei count, normalised in test [1] (setting [9]) was 100%; in test [1] (setting [10]), 103%. In addition, the p53-positive nuclei, normalised is -0.241% (inactive) in test [2] (setting [11]); -0.232% (inactive) in test [2] (setting [12]); -0.104% (inactive) in test [2] (setting [13]); 0.115% (inactive) in test [2] (setting [14]); -0.21% in test [2] (setting [15]); -0.0834% in test [2] (setting [16]). The p53-positive nuclei, normalised was found to be 0.359% in test [2] (setting [17]) and 0.069% in test [2] (setting [18]).

For the molecule `CCC(C(C)O)n1ncn(-c2ccc(N3CCN(c4ccc(OCC5CO[C@@](Cn6cncn6)(c6ccc(F)cc6F)C5)cc4)CC3)cc2)c1=O` (some centres undefined), the nuclei count, normalised in test [1] (setting [19]) worked out at 91.3%; in test [1] (setting [20]), 91.4%. The p53-positive nuclei, normalised in test [2] (setting [21]) was -0.489% (inactive); in test [2] (setting [22]), -0.171%.

Consider `CCOC(=O)c1sc(NC(=O)c2ccco2)c(SC#N)c1C`, for which the nuclei count, normalised in test [1] (measured here: cell number at 24 h, Library stock concentration: 500 nM) was 118%; in test [1] (measured here: cell number at 24 h, Library stock concentration: 1.5 uM), 119%; in test [1] (measured here: cell number at 24 h, Library stock concentration: 4.6 uM) it was 115%; in test [1] (measured here: cell number at 24 h, Library stock concentration: 13.7 uM) it was 107%; in test [1] (measured here: cell number at 24 h, Library stock concentration: 41 uM) it was 124%; in test [1] (measured here: cell number at 24 h, Library stock concentration: 123 uM), 109%. The nuclei count, normalised came to 113% in test [1] (measured here: cell number at 24 h, Library stock concentration: 370 uM); 114% in test [1] (measured here: cell number at 24 h, Library stock concentration: 1.111 mM); 103% in test [1] (measured here: cell number at 24 h, Library stock concentration: 3.333 mM); 97.4% in test [1] (setting [6]); 111% in test [1] (measured here: cell number at 48 h, Library stock concentration: 500 nM); 109% in test [1] (measured here: cell number at 48 h, Library stock concentration: 1.5 uM). The nuclei count, normalised was determined as 104% in test [1] (measured here: cell number at 48 h, Library stock concentration: 4.6 uM); 103% in test [1] (measured here: cell number at 48 h, Library stock concentration: 13.7 uM); 110% in test [1] (measured here: cell number at 48 h, Library stock concentration: 41 uM); 106% in test [1] (measured here: cell number at 48 h, Library stock concentration: 123 uM); 110% in test [1] (measured here: cell number at 48 h, Library stock concentration: 370 uM); 112% in test [1] (measured here: cell number at 48 h, Library stock concentration: 1.111 mM). In addition, the nuclei count, normalised worked out at 106% in test [1] (measured here: cell number at 48 h, Library stock concentration: 3.333 mM) and 101% in test [1] (setting [10]). Further, the p53-positive nuclei, normalised in test [2] (Library stock concentration: 500 nM) is 0.102% (inactive); in test [2] (Library stock concentration: 1.5 uM) it was -0.24% (inactive); in test [2] (Library stock concentration: 4.6 uM), -0.158% (inactive); in test [2] (Library stock concentration: 13.7 uM), -0.0345% (inactive); in test [2] (Library stock concentration: 41 uM), 0.07% (inactive); in test [2] (Library stock concentration: 123 uM), 0.0394% (inactive). In addition, the p53-positive nuclei, normalised in test [2] (Library stock concentration: 370 uM) is 0.143% (inactive); in test [2] (Library stock concentration: 1.111 mM), 0.138% (inactive); in test [2] (Library stock concentration: 3.333 mM) it was 0.637% (inactive); in test [2] (setting [14]) it was 1.1% (inactive); in test [2] (measured here: p53 positive nuclei at 24 h, Library stock concentration: 500 nM), -0.0629%; in test [2] (measured here: p53 positive nuclei at 24 h, Library stock concentration: 1.5 uM), -0.173%. In addition, the p53-positive nuclei, normalised was -0.116% in test [2] (measured here: p53 positive nuclei at 24 h, Library stock concentration: 4.6 uM); -0.111% in test [2] (measured here: p53 positive nuclei at 24 h, Library stock concentration: 13.7 uM); -0.122% in test [2] (measured here: p53 positive nuclei at 24 h, Library stock concentration: 41 uM); 0.00346% in test [2] (measured here: p53 positive nuclei at 24 h, Library stock concentration: 123 uM); 0.0563% in test [2] (measured here: p53 positive nuclei at 24 h, Library stock concentration: 370 uM); 0.34% in test [2] (measured here: p53 positive nuclei at 24 h, Library stock concentration: 1.111 mM). For the same molecule, the p53-positive nuclei, normalised amounted to 1.08% in test [2] (measured here: p53 positive nuclei at 24 h, Library stock concentration: 3.333 mM) and 2.09% in test [2] (setting [18]).

For `CN1CCc2c(c3ccccc3n2Cc2ccc(C(=O)NO)cc2)C1`, the nuclei count, normalised in test [1] (setting [3]) was 117%; in test [1] (setting [4]), 120%; in test [1] (setting [5]) it was 115%; in test [1] (setting [19]) it was 110% and 92.2%; in test [1] (setting [6]), 114%; in test [1] (setting [7]), 119%. Further, the nuclei count, normalised in test [1] (setting [8]) was 116%; in test [1] (setting [9]), 110%; in test [1] (setting [20]), 102% and 95.4%; in test [1] (setting [10]), 107%. Further, the p53-positive nuclei, normalised was -0.237% (inactive) in test [2] (setting [11]); 0.0738% (inactive) in test [2] (setting [12]); 0.201% (inactive) in test [2] (setting [13]); -0.139% (inactive) and -0.349% (inactive) in test [2] (setting [21]); -0.117% (inactive) in test [2] (setting [14]); -0.158% in test [2] (setting [15]). For the same molecule, the p53-positive nuclei, normalised in test [2] (setting [16]) was -0.207%; in test [2] (setting [17]), -0.0538%; in test [2] (setting [22]), -0.314% and -0.356%; in test [2] (setting [18]), -0.152%.

Turning to `COc1cc(C(=O)NS(=O)(=O)c2ccccc2C)ccc1Cc1cn(C)c2ccc(NC(=O)OC3CCCC3)cc12`, the nuclei count, normalised in test [1] (measured here: cell number at 24 h, Library stock concentration: 80 uM) amounted to 110%; in test [1] (measured here: cell number at 24 h, Library stock concentration: 400 uM), 108%; in test [1] (measured here: cell number at 24 h, Library stock concentration: 2 mM) it was 113%; in test [1] (setting [19]), 103%; in test [1] (setting [6]), 105%; in test [1] (measured here: cell number at 24 h, concentration not given here), 89.5%. Also, the nuclei count, normalised came out at 113% in test [1] (measured here: cell number at 48 h, Library stock concentration: 80 uM); 108% in test [1] (measured here: cell number at 48 h, Library stock concentration: 400 uM); 111% in test [1] (measured here: cell number at 48 h, Library stock concentration: 2 mM); 108% in test [1] (setting [20]); 105% in test [1] (setting [10]); 92.4% in test [1] (measured here: cell number at 48 h, concentration not given here). Further, the p53-positive nuclei, normalised in test [2] (Library stock concentration: 80 uM) is -0.138% (inactive); in test [2] (Library stock concentration: 400 uM), 0.119% (inactive); in test [2] (Library stock concentration: 2 mM), -0.133% (inactive); in test [2] (setting [21]) it was -0.0165% (inactive); in test [2] (setting [14]), 0.0919% (inactive); in test [2] (concentration not given here), -0.151% (inactive). The p53-positive nuclei, normalised in test [2] (measured here: p53 positive nuclei at 24 h, Library stock concentration: 80 uM) is -0.0129%; in test [2] (measured here: p53 positive nuclei at 24 h, Library stock concentration: 400 uM), -0.0637%; in test [2] (measured here: p53 positive nuclei at 24 h, Library stock concentration: 2 mM), 0.0356%; in test [2] (setting [22]) it was -0.167%; in test [2] (setting [18]), 0.0472%; in test [2] (measured here: p53 positive nuclei at 24 h, concentration not given here), 0.0267%.
